The structures appear in SMILES notation. Screen size: about 370,000 compounds; about 3,800 (1%) were called active. Many of the other results were omitted from the sample, so actives are more common in it than they were. Unmarked numbers belong to inactive results. Cut-off read from the data, not from the text of the source: active = activation above about 7.8%; inactive = the rest.

A short description of this test: SMARCA2 (BRM) function activators, primary screen, cell-based, luminescence, high throughput (AID 652017).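 Note: 0% = vehicle wells and 100% = reference activator wells.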 The note with it: MG213 cells, MMTV-luciferase reporter, dexamethasone, overnight; at 9.1 µM; hits give high values. Background: A reporter such as luciferase makes a cellular process visible.
Take `CCC(C(=O)NC(C)(C)C)n1c(-c2ccccc2)nc2ccccc21` (stereo not given): the activation is -0.72%.

As for `CSc1ccc(CNCCN2CCOCC2)cc1`, the activation is -0.08%.

As to `Cc1ccc(CN2CCCCC(NC(=O)C3CCCCC3)C2=O)cc1` (stereo not given), the activation was -2.16%.

`COC(=O)C12C=C3CC(c4ccccc4)=C3C(=O)N1Cc1[nH]c3ccccc3c1C2` (stereo not given): the activation was -3.71%.

For `CCOC(=O)[C@@]12CN(C(=O)OC(C)(C)C)CC=C1N(Cc1ccc(OC)cc1)C(=O)[C@H]2CC(=O)NCc1ccc(OC)c(OC)c1`, the activation is -2.13%.

With `C=CCN1[C@@H](Cc2ccccc2)COc2cccc(N3CCSCC3)c2S1(=O)=O`, the activation is -1.33%.

Take `Cc1ccc(-c2nnc(SCC(=O)Nc3ccc(Oc4ccccc4)cc3)n2Cc2ccco2)cc1`: the activation is -4.83%.

Regarding `Nc1ccc(N=Nc2ccccc2Cl)c(N)n1`, the activation is 7.92% (active).

As for `COc1ccc(Sc2ccc(NC(=O)c3cccc(Cl)c3)cc2C#N)cc1`, the activation was -0.62%.

Regarding `Cc1ccc(-n2c(SCC(=O)N3CCC(C(=O)O)CC3)nc3ccccc3c2=O)cc1C`, the activation was 9% (active).

For `O=C1Nc2ccccc2-n2nnnc2C1N1CCN(c2cccc(C(F)(F)F)n2)CC1` (stereo not given), the activation was 3.09%.

`CC(C)CC(=O)N/C(N)=N/c1nc2ccccc2s1`: the activation was 5.04%.

Consider `Cc1ccc(C(=O)Nc2nc3ccc(Cl)cc3s2)o1`, for which the activation was 12.3% (active).

Regarding `Cc1cc(OC(=O)c2ccc(OC(C)C)cc2)c([N+](=O)[O-])c(=O)[nH]1`, the activation was -2.6%.

Turning to `CN(CCO)c1cccc2c1S(=O)(=O)N(Cc1cn(Cc3ccc(C(F)(F)F)cc3)nn1)Cc1ccccc1O2`, the activation was 3.38%.

For `C[C@]1(C(=O)NCCc2c[nH]c3ccccc23)C=C[C@@H](Cc2ccccc2)N1C(=O)c1ccccc1`, the activation was 1.41%.

For the compound `C=CCN1C(C(=O)OC)CN(Cc2cn(Cc3ccccc3)nn2)CCS1(=O)=O` (stereo not given), the activation is 1.74%.

As for `Cc1cccc(C2C3=C(CCCC3=O)N=C3c4ccccc4C(=O)C32)c1` (stereo not given), the activation was 1.45%.

For the compound `CC1Cc2ccccc2N1C(=O)CSc1nc2ccccc2o1` (stereo not given), the activation was 1.43%.

In the case of `C=CCn1c(SCC(=O)/C(C#N)=C(\C)N)nc2sc(C)c(C)c2c1=O`, the activation was -1.26%.

`Cc1noc(C)c1S(=O)(=O)N(C)C[C@H]1Oc2c(NC(=O)Nc3ccc4c(c3)OCO4)cccc2C(=O)N([C@H](C)CO)C[C@@H]1C`: the activation is 8.33% (active).

Turning to `COc1ccc(CCNC(=O)CSc2nc3c([nH]2)c(=O)n(C)c(=O)n3C)cc1`, the activation is -2.8%.

Take `CC(C)COc1ccc(C(=O)NNC(=O)CCC(=O)c2cccs2)cc1`: the activation was 0.68%.

On to `CC(C)(C)c1ccc(CSc2nnc(-c3cccs3)o2)cc1`, for which the activation is -1.53%.

With `O=C1CC[C@@H](COc2ccc3[nH]cc(-c4ccccc4)c3c2-c2ccccc2)N1`, the activation is -2.62%.

Consider `CCc1ccc[n+](-c2nc([O-])sc2C=O)c1`, for which the activation was 8% (active).

Take `Cc1cc(=O)[nH]c(SCC(=O)Nc2ccc(F)cc2F)n1`: the activation is -4.89%.

In the case of `Nn1c(SCC(=O)Nc2cccc3ccccc23)nnc1-c1cc(-c2ccc(F)cc2)n[nH]1`, the activation is -3.63%.

For the compound `COc1ccc(/C=N/NC(=O)c2cc(-c3cccc(C)c3)nc3ccccc23)cc1O`, the activation was 8.84% (active).

`COC(=O)c1cccc(Cn2ccc3ccc(-c4ccc5ccn(C(=O)C6CCCCC6)c5c4)cc32)c1`: the activation was -0.58%.

For `O=C(OC12CC3CC(CC(C3)C1)C2)c1ccc(NCc2cc(O)ccc2O)cc1`, the activation is -10.6%.

With `Cc1noc(C)c1/C=N/Nc1ccc2ccccc2n1`, the activation was 9.44% (active).

Consider `Cc1ccc(NC(=O)Nc2cc(C)nn2-c2ccccc2)cc1`, for which the activation is -3.87%.

`COc1ccc(C2CC=C(C(=O)O)C(c3ccccc3F)N2S(=O)(=O)c2ccc(C)cc2)cc1OC` (stereo not given): the activation was 0.02%.

Regarding `CC(=O)Oc1ccc(-c2cccc(C(=O)N3CCCCC3)c2)cc1`, the activation was 1.59%.

With `CCCCSCCCNC(=O)C1CCC(CNS(=O)(=O)c2ccc(NC(C)=O)cc2)CC1` (stereo not given), the activation was -2.92%.

`CCC(=O)Nc1ccc2nn(-c3ccc(F)cc3)nc2c1`: the activation is 9.02% (active).

For `CN(C)S(=O)(=O)c1cccc(C(=O)N/N=C\c2ccco2)c1`, the activation is -2.36%.

For `CCOC(=O)c1cccc(NC(=O)CN(C)S(=O)(=O)c2ccc(-c3cocn3)s2)c1`, the activation is -7.26%.

`CC(=O)c1cccc(-c2cnc3c(NC=O)cc(-c4ccc(N5CCN(C)CC5)cc4)cn23)c1`: the activation is 16.7% (active).

As for `COC(=O)[C@]12C[C@H](CC(=O)NCc3ccccc3)C(=O)N(Cc3ccccc3)C1=C[C@H](COCc1ccccc1)O[C@@H]2C`, the activation is 2.84%.

On to `Cc1cc(C)n2nc(C(=O)NC(C)(C)C)nc2n1`, for which the activation is 1.51%.

Turning to `CN1C(=O)C2(OCCCO2)c2cc(Cl)ccc21`, the activation is -0.14%.

As to `O=C(Cc1ccc(Br)cc1)NCCN1CCOCC1`, the activation was 5.26%.

In the case of `CC(=O)Nc1ccc(S(=O)(=O)NCC2CCC(C(=O)NCCc3ccccc3)CC2)cc1` (stereo not given), the activation is -3.64%.

As to `CC(C)(C)OC(=O)NCc1cc(F)ccc1/C=C/S(=O)(=O)NCCc1ccccc1`, the activation is -3.29%.

Consider `COCCCNC(=O)C[C@H]1C[C@@]2(C(=O)OC)C(=C[C@H](C(C)(C)C)O[C@@H]2C)N(Cc2ccc(Cl)cc2Cl)C1=O`, for which the activation is -4%.

For the compound `Cc1ccc(F)c(NC(=O)CCOc2ccccc2C)c1`, the activation was -0.21%.

With `CC(=O)c1ccc(S(=O)(=O)Nc2ccc(C(=O)NCC(c3ccccc3)N(C)C)cc2)cc1` (stereo not given), the activation is 5.98%.

As for `COC(=O)Cc1nnn2c1[C@H](C)[C@H](c1ccccc1Br)OCC2`, the activation was -2.14%.

Take `CCc1cc2c(=O)c(-c3ccon3)c(N)oc2cc1OC`: the activation is 8.66% (active).

Consider `COc1ccc(CC2c3cc(OC)c(OC)cc3CC[N+]2(C)CCC(=O)OCCCCCOC(=O)CC[N+]2(C)CCc3cc(OC)c(OC)cc3C2Cc2ccc(OC)c(OC)c2)cc1OC` (stereo not given), for which the activation was 11.4% (active).

In the case of `Cc1ccc(-n2c(COc3ccccc3)nnc2SCC(=O)Nc2ccc3c(c2)OCCO3)cc1`, the activation was -5.34%.

For `C#CCNC(=O)C[C@H]1C[C@@]2(C(=O)OC)C(=C[C@H](C(C)C)O[C@@H]2C2CC2)N(Cc2ccco2)C1=O`, the activation was -5.88%.

`C=CCOc1ccc(Cl)cc1CNCCCN1CCOCC1`: the activation was -1.83%.

Consider `COc1ccc(C)cc1N(C)C(=O)c1coc(=O)c2ccccc12`, for which the activation is -4.4%.

As to `COc1ccccc1C(=O)NCCC(=O)NC1=NCCS1`, the activation was -1.3%.

As for `CC(C)(C)c1ccc(NC(=O)NCc2ccco2)cc1`, the activation is 8.76% (active).

For the compound `Cc1ccc(-n2c(SCC(=O)Nc3cccc4ccccc34)nnc2-c2ccco2)cc1`, the activation is -1.08%.

`CS(=O)(=O)N1CCN(C(=O)CSc2ccccc2)CC1`: the activation is -2.96%.

As to `O=C(Nc1ccc2nccnc2c1)c1ccco1`, the activation is 9.43% (active).

With `Cc1ccnc(Nc2nc3ccccc3s2)n1`, the activation is 10.6% (active).

Consider `O=C(NCCCN1CCCCCC1)c1ccc(N2CCCC2=O)cc1`, for which the activation is 1.14%.

On to `O=C(CSc1nnc(-c2ccccn2)n1-c1ccccc1)Nc1ccc2cn[nH]c2c1`, for which the activation is 0.38%.

Take `COc1ccc(N2CCN(C(=S)Nc3ccc(S(N)(=O)=O)cc3)CC2)cc1`: the activation is -1.43%.

As to `COc1cc(CNCc2ccc(OC)c3ccccc23)cc(OC)c1OC`, the activation was -2.64%.

Regarding `COC(=O)[C@@]12CCCCC3=C1N(CCC3)C(=O)[C@H]2CC(=O)NCc1cccc2ccccc12`, the activation was -2.69%.

As for `COc1ccc(C)cc1S(=O)(=O)N(CC(=O)Nc1cccc([N+](=O)[O-])c1)c1ccc(C)cc1`, the activation was 9.29% (active).

Take `CCC(=O)NC(=Nc1nc2ccccc2s1)NC(=O)CC`: the activation was 7.9% (active).

As for `Cc1cc(NS(=O)(=O)c2ccc(NC(=O)CSc3nnc(SCc4ccc(F)cc4)s3)cc2)nc(C)n1`, the activation is -5.48%.

As for `CCN(CC)C(=O)CSc1nnc(-c2ccc(S(=O)(=O)NCc3ccccc3Cl)cc2)o1`, the activation is -2.52%.

Turning to `Nc1ccc2c(c1)C(=Cc1cccnc1)c1ccccc1-2`, the activation is 0.27%.

For `O=C(C(=O)N1CCc2ccccc2C1)c1c[nH]c2ccccc12`, the activation was 0.35%.

For `COc1cccc(NS(=O)(=O)c2ccc(-c3coc(C)n3)cc2)c1`, the activation was -3.45%.

In the case of `Cc1c(NC(=O)CSc2cccc3cccnc23)c(=O)n(-c2ccccc2)n1C`, the activation was 8.2% (active).

As to `COC(=O)[C@]12C[C@H](CC(=O)NCC34CC5CC(CC(C5)C3)C4)C(=O)N(Cc3ccc(Cl)cc3Cl)C1=C[C@H](COCc1ccccc1)O[C@@H]2C`, the activation is -1.25%.

In the case of `O=C(COc1ccc2c3c(c(=O)oc2c1)CCC3)NC1CCCCC1`, the activation was -1.03%.

For `CCCSC(=S)NC1CCS(=O)(=O)C1` (stereo not given), the activation is 8.13% (active).

As to `CCCC[C@H](C(=O)N(CC)c1ccccc1)[C@@H](O)c1ccc2ccccc2c1`, the activation is -2.79%.

With `COc1cccc(CSc2nnc(-c3cccnc3)n2Cc2ccccc2)c1`, the activation is -3.94%.

As for `CNC(=O)CN1C(=O)NC(c2ccccc2)(c2ccccc2)C1=O`, the activation is -2.01%.

`CC(C)N1CCCCC(NC(=O)c2ccc3ccccc3c2)C1=O` (stereo not given): the activation was -1.33%.

For `Cc1ccc(S(=O)(=O)N2CCC(C(=O)N3CCCCCCC3)CC2)cc1`, the activation is -3.84%.

Turning to `CCOC(=O)C1=C(C)NC2=C(C(=O)CC(C)(C)C2)C1c1ccc2c(c1)OCO2` (stereo not given), the activation is -5.79%.

For the compound `O=C(NC1CCC1)c1ccc(C#Cc2cccc(F)c2)c[n+]1[O-]`, the activation is -2.93%.

For the compound `O=C(NCc1cccs1)C1CCN(S(=O)(=O)c2ccccc2[N+](=O)[O-])CC1`, the activation was -3.33%.

As for `CC(C)(C)N1CC(c2nc3ccccc3n2Cc2ccc(F)cc2)CC1=O` (stereo not given), the activation is 4.59%.

`Clc1ccc(C(Cn2ccnc2)OCc2ccsc2Cl)c(Cl)c1` (stereo not given): the activation was -7.85%.

With `Cc1ccc(/C=N/NC(=O)c2sccc2OCc2ccc(F)cc2)cc1`, the activation is 3.74%.

`Cc1nc(N)sc1N=Nc1c(C)n(C)n(-c2ccccc2)c1=O`: the activation was -4.59%.

`CCC1CO/C(=C(\C(=C(Cl)Cl)N2CCOCC2)[N+](=O)[O-])N1` (stereo not given): the activation was -2.15%.

As for `CC(OC(=O)CNC(=O)c1ccco1)C(=O)Nc1ccc(Cl)cn1` (stereo not given), the activation is -2.28%.

Turning to `COc1cccc(N2CCN(CC(=O)N(C)Cc3ccc(F)cc3)CC2)c1`, the activation is -2.95%.

For `CC1(C(=O)NS(=O)(=O)C2CC2)CCCN(C(=O)CSc2ccccc2)C1` (stereo not given), the activation is 10.6% (active).

As to `Cc1ccc(O)c(CNc2nc3ccccc3n2C)c1`, the activation was 9.3% (active).

These data come from PubChem BioAssay AID652017 (The Scripps Research Institute Molecular Screening Center, 2013).
